# Shown are actives, neighbours in structure and some others; about 22% of the full set was active somewhere.
# Pf growth 96h = Primary qHTS for delayed death inhibitors of the malarial parasite plastid, 96 hour incubation | 320,000 tested, 6.9% active | Potency, µM (titrated, usually from 28.7 µM), for inactives: top-dose activity change, negative = inhibition, actives largely listed as inhibitors | P. falciparum luciferase reporter growth, 96 h; also: potency is read from the fitted curve at half-maximal effect; % is scaled to controls: 0 for no effect and ±100 for the full control effect
#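 96 h incubation, 37 C, 5% CO2, of luciferase-reporter P. falciparum-infected RBCs (2% hematocrit, 0.05% parasitemia final) with test compounds; endpoint luminescence.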
# CHX counter = Cycloheximide Counterscreen for Small Molecule Inhibitors of Shiga Toxin; cell reporter, cycloheximide protein synthesis inhibition counterscreen; max response, %; 300,000 tested, 12% active; AID 2314, 2010; in the data active = max response mostly above about 13%, no sharp cut-off; inactive = mostly below about 14%; also: read at 38.3 µM for the half of the compounds with a filed dose; 0% is about no effect
# Pf growth 48h = Primary qHTS for delayed death inhibitors of the malarial parasite plastid, 48 hour incubation. P. falciparum luciferase growth in erythrocytes, 48 h. Potency, µM (titrated, usually from 28.7 µM), inactives show at the top dose activity change, negative = inhibition, actives largely listed as inhibitors. 310,000 tested, 5.9% active. AID 504832, 2011; also: potency is read from the fitted curve at half-maximal effect; % is scaled to controls: 0 for no effect and ±100 for the full control effect
#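 Parasite viability was followed by luminescence of a genomically integrated firefly luciferase. Cultures held 0.1% parasitemia at 2% hematocrit (final), incubated under 5% CO2 at 37 C.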
# LmPK inh = qHTS Assay for Inhibitors of Leishmania Mexicana Pyruvate Kinase (LmPK) | purified LmPK, Kinase-Glo ATP luminescence, 1 h | Potency, µM (doses to about 57.5 µM), without a hit: at the top dose activity change, negative = inhibition, hits mostly inhibitors | 290,000 tested, 0.37% active; also: potency is read from the fitted curve at half-maximal effect; % is scaled to controls: 0 for no effect and ±100 for the full control effect
# Target sequence (Q27686 whole entry, looked up): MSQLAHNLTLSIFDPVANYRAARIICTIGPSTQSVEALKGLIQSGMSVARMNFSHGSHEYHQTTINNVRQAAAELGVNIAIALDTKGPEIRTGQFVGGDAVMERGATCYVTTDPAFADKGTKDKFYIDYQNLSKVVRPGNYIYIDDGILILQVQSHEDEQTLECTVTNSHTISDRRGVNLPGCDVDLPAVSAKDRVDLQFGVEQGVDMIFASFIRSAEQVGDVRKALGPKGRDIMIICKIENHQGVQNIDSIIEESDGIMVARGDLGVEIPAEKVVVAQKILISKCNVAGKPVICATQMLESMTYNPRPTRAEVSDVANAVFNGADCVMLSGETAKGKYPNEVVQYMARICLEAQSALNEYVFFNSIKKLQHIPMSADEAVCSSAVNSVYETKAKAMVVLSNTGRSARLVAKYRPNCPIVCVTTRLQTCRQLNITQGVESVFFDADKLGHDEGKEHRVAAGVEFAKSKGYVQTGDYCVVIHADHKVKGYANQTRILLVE
#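 In 50 mM imidazole pH 7.2 with 7 mM MgCl2, LmPK (0.1 nM) turned over PEP (0.5 mM) and ADP (0.1 mM) for 1 h at room temperature. Luciferase read-out of ATP.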
# Shiga inhibitor = A qHTS for Small Molecule Inhibitors of Shiga Toxin. Vero cells, Shiga toxin protein synthesis inhibition reporter. inhibition, % at 38.7 µM. 290,000 tested, 9.2% active; in the data active = inhibition mostly above about 28%, no sharp cut-off; inactive = mostly below about 43%; also: 0% is about no effect
# * marks the source's active call; other numbers are inactive results; ? = inconclusive; · = not tested or not shown; ! = not active in a repeat; [ ] = remark or other dose. Unless noted, calls follow the shape of the dose curve; as a rule, active = well fitted inhibition curve with a large enough effect; inconclusive = small, poorly fitted or top-dose-only effect, or another doubt; inactive = no such curve, though single readings can be large or run the other way.
SMILES,Pf growth 96h,CHX counter,Pf growth 48h,LmPK inh,Shiga inhibitor
CC(=O)Oc1ccc(/C(C)=N\N2CCN(Cc3ccc(Cl)cc3)CC2)cc1,?,-5,144%,0%,21
CCNc1nc(CN2CCOCC2)nc2sc3c(c12)CCC3,·,-2,-9%,-2%,-6
CC(=O)Nc1ccc(NC(=O)C(C)Sc2n[nH]c(=O)n2Cc2ccccc2)cc1 (centres undefined),-2%,-4,4%,0%,-3
COc1ccc(CC(=O)N2CCCC(CNC(=O)c3ccccc3Cl)C2)cc1 (centres undefined),-30%,12,23%,12%,33*
CCN(CC(=O)Nc1ccccc1OC)C(=O)c1ccc(NS(=O)(=O)c2ccc(C(C)=O)cc2)cc1,1%,-1,13%,-2%,1
CCCCN(C)C(=O)c1c[nH]c2ccc(S(=O)(=O)N3CCOCC3)cc2c1=O,-5%,-3,6%,9%,-5
O=C(Nc1ccon1)c1ccc(N2CCCCC2)c([N+](=O)[O-])c1,?,45*,125%,2%,99*
CCOC(=O)c1c(C)oc2c1cc(O)c1ccccc12,-2%,35*,120%,0%,108*
CCS(=O)(=O)N1Cc2ccccc2CC1C(=O)Nc1nccs1 (centres undefined),130%,30*,111%,-1%,25*
O=c1c2ccccc2[nH]c(=S)n1-c1ccc2c(c1)OCCO2,?,45*,?,-3%,99*
O=C(O)Cc1csc(Nc2cccc(Cl)c2)n1,13µM*,16*,37%,-3%,47
Cc1cc(C(=O)NN)n[nH]1,12%,20*,11%,-4%,61*
O=S(=O)([N-]c1nc2ccccc2nc1-[n+]1ccc(-c2ccncc2)cc1)c1ccccc1,?,34*,?,2%,92*
Cc1ccc(S(=O)(=O)/C(=C/Cl)NC(=O)c2ccccc2)cc1,?,15*,-15%,-9%,13
CC(OC(=O)c1ccc(Cl)nc1)C(=O)NC1CCCC1 (centres undefined),30%,·,0%,·,·
Cc1nnc2sc(-c3ccc(N(C)C)cc3)nn2c1=O,10µM*,28*,28%,-11%,54*
CCCCC(=O)OCC(=O)N1N=C(c2c[nH]c3ccccc23)C(O)C1c1ccc(OC)cc1 (centres undefined),-6%,3,·,-2%,8
COCCn1c(N)c(C(=O)NCc2cccs2)c2nc3ccccc3nc21,?,-4,?,1%,-4
CCN(CC)S(=O)(=O)c1ccc(N2CCOCC2)c(NC(=S)NC(=O)c2ccco2)c1,1.5µM*,1,2.6µM*,1%,-14
CCSC1=N/C(=C\c2ccc(C(=O)O)cc2)C(=O)S1,13µM*,-3,·,18%,-18
COc1ccc(NC(=O)CCn2nc(C)cc2C)cc1,23%,7,28%,-1%,1
CC(=O)[C@H]1[C@H]([C@H](O)[C@H](O)CO)O[C@](O)(C(=O)O)C[C@@H]1O,22%,·,-9%,·,·
Cc1cc(=O)c2ccccc2[nH]1,79%,-5,19%,0%,-8
NC(=O)C1CCN(C(=O)c2ccccc2SCC(=O)NCC2CCCCC2)CC1,23%,-1,?,-2%,-4
CCN1C(=O)[C@H]2[C@@H](c3ccc(-c4ccc(Cl)c(Cl)c4)cc3)N3CCCC[C@@]3(C(=O)OC)[C@H]2C1=O,107%,·,?,·,·
SMILES,Pf growth 96h,CHX counter,Pf growth 48h,LmPK inh,Shiga inhibitor
CCCn1c(=O)c(C(=O)Nc2ccccc2C)c(O)c2ccccc21,4%,14*,62%,46%,·
CCCCCSc1cc(OC)c(CCN)cc1OC,?,-2,?,-3%,-28
Cc1cc(OCC(=O)N(C)C)c2c(-c3ccccc3)cc(=O)oc2c1,10µM*,-4,·,0%,-13
O=C(CCCN1C(=O)C2CC=CCC2C1=O)Nc1ccccc1F (centres undefined),6%,0,33%,-5%,33
O=C(O)CCSc1nc2ccccc2n1Cc1ccccc1,2.9µM*,1,-9%,-5%,10
COc1cc(/C=N/NC(=O)c2ccoc2C)ccc1O,65%,37*,75%,?,59
CC1CCCCN1C(=O)CSc1nc(-c2ccccc2)cn1N (centres undefined),47%,25*,77%,3%,46*
Oc1cc(NCc2ccc(Cl)cc2)cc2cccnc12,?,·,3.3µM*,·,·
CC(=O)Nc1cc(NC(C)=O)ncn1,-27%,-3,?,-2%,-8
Cc1cc(NC(=O)CCC(=O)N(c2ccccc2)C(C(=O)NC2CCCC2)c2ccc(F)cc2)no1 (centres undefined),?,-2,-14%,-2%,-9
O=C(Nc1nc(-c2ccc(Cl)cc2)cs1)c1cccnc1,·,-3,-3%,1%,-23
c1ccc(CCn2nnnc2CN2CCC(n3nnc4ccccc43)CC2)cc1,79%,-3,?,4%,-4
O=C(NC(=S)NCCC1=CCCCC1)c1ccccc1Br,?,27*,?,4%,9
Cc1ccc(C(=O)NNC(=O)CSc2nnc(C(C)C)n2C)cc1,?,-4,0%,-5%,-3
CC12CCC(C(=O)N(CCCCN3CCN(c4ccccn4)CC3)C1=O)C2(C)C (centres undefined),9.3µM*,2,?,-2%,·
Cc1ccc(CNC(=O)c2ccc(CN3CCOCC3)cc2)cc1,-17%,-2,13%,-2%,-7
O=C(Nc1nc(-c2cccs2)cs1)c1ccc(S(=O)(=O)N2CCCCC2)cc1,-7%,3,?,3%,-9
O=C(O)CCC(=O)N1CCC(n2nnc3cc(C(F)(F)F)ccc32)CC1,0%,-2,2.1µM*,1%,-6
COc1cccc2cc(C(N)=O)oc12,18%[5.75 µM],13,12%,0%,-20
CCN1CCN(c2cc(C)c3cc(NC(=O)CCC(=O)N4CCN(c5ccccc5)CC4)ccc3n2)CC1,77%,11,?,-2%,-6
COc1ccc(C(=O)/C=C/c2ccc(N(C)C)cc2)c(OC)c1,2.1µM*,26*,?,1%,30
COc1cc(/C=N/NC(=O)C2=NNC(=O)C2C)ccc1O (centres undefined),-13%,27*,42%,4%,48
NCCCC[C@H]1CN=C(N)N1CCC12CC3CC(CC(C3)C1)C2,3.7µM*,-1,9.3µM*,-2%,21
COc1ccc(S(=O)(=O)N2CCSC2C)cc1C (centres undefined),0%,1,0%,3%,2
Nc1nc(N2CCN(c3ccccn3)CC2)nc2ccccc12,?,43*,·,-7%,89*
COc1ccc(Cl)cc1N1Cc2ccccc2C1,·,-4,13µM*,-6%,-3

# Compound activity: PubChem, National Center for Advancing Translational Sciences (NCATS)
